According to PubChem BioAssay (NCATS):
Results filed as inconclusive are left out. Where a call stands in place of a potency, no number is given. Calls of active or inactive are those of the source. Calls follow the shape of the dose curve; as a rule, active = well fitted inhibition curve with a large enough effect; inconclusive = small, poorly fitted or top-dose-only effect; inactive = no such curve, though single readings can be large or run the other way.

The molecules below were run against Papain (Carica papaya) (UniProt P00784) (assay: Primary qHTS assay for inhibitors of the protease papain (AID 1645873;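 also: papain turnover of Z-FR-AMC read as the AMC fluorescence gain over 10 min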)). Details: papain Z-FR-AMC cleavage, AMC fluorescence; series mostly up to 49.8 µM.
Sequence of Papain (Carica papaya) (P00784 whole entry, looked up): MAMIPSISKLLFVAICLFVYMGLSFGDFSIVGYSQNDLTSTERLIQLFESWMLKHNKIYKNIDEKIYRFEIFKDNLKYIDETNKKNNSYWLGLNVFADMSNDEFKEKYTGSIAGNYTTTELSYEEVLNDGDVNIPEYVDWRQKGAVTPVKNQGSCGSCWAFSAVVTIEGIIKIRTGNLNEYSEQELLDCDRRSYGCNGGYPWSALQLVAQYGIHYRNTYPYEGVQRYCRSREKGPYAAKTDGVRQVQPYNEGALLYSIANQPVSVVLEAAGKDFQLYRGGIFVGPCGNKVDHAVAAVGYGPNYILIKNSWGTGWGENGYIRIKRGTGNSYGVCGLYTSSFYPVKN
In the case of `CC(=O)SCC[N+](C)(C)C`, the Potency is reported as “inactive”. With `CC(=O)/C=C1\C(=O)N(C)c2ccccc21` the Potency was “inactive”. `Nc1nc(SCc2ccc([N+](=O)[O-])cc2)c2ncn([C@@H]3O[C@H](CO)[C@@H](O)[C@H]3O)c2n1` was tested, and the Potency was “inactive”. In the case of `O=C1C(SCCO)=C(SCCO)C(=O)c2ccccc21`, the Potency is reported as “inactive”. `O=C(O)c1cc(=O)c2ccccc2[nH]1` was tested, and the Potency was “inactive”. With `CNC(=O)[C@H]1O[C@@H](n2cnc3c(NCc4ccc(N)cc4)ncnc32)[C@H](O)[C@@H]1O` the Potency was “inactive”. With `NO` the Potency was “inactive”. For `COc1cc(C(O)CO)ccc1OS(=O)(=O)O` (stereo not drawn), the Potency was “inactive”. In the case of `Cn1c(=O)c2[nH]c(-c3ccccc3)nc2n(C)c1=O`, the Potency is reported as “inactive”. With `NCCCCC(=O)O` the Potency was “inactive”. With `COc1ccc2c(c1)CCC1C2CC[C@@]2(C)C1CC[C@@H]2NCCCCCCN1C(=O)CCC1=O` (stereo partly drawn) the Potency was “inactive”. `Fc1cccc(/C=N/N=C/c2cccc(F)c2)c1` was tested, and the Potency was “inactive”. `O=C(O)CNC(=O)C(CS)Cc1ccccc1` (stereo not drawn) was tested, and the Potency was “inactive”. With `Brc1c(Br)c(Br)c2n[nH]nc2c1Br` the Potency was “inactive”. With `Nc1nc(Cl)nc2c1ncn2[C@@H]1O[C@H](COP(=O)(O)OP(=O)(O)OP(=O)(O)O)[C@@H](O)[C@H]1O` the Potency was “inactive”. In the case of `Nc1ncnc2c1ncn2[C@@H]1O[C@H](COP(=O)(O)CP(=O)(O)OP(=O)(O)O)[C@@H](O)[C@H]1O`, the Potency is reported as “inactive”. With `O=C1NC(=O)/C(=C/c2ccc(-c3ccc(F)cc3O)o2)S1` the Potency was “inactive”. In the case of `C[N+](C)(C)CCOP(=O)(O)OP(=O)([O-])OC[C@H]1O[C@@H](n2ccc(N)nc2=O)[C@H](O)[C@@H]1O`, the Potency is reported as “inactive”.
